Test [1] can be described thus: small molecules captured by biotinylated probe aFSTL3 – biochemical, small-molecule microarray, fluorescence 635/667, stem cell growth factor project, primary screen (AID 1064).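 Note: measures binding of the biotinylated anti-FSTL3 antibody to printed compounds.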 The conditions noted are these: higher = more signal.
Test [2] is described as follows: binders from COS7 lysate, DM2A8 probe, primary screen, torsin A project, cell lysate, small-molecule microarray, fluorescence 635/667 (AID 1065). The conditions noted are these: higher = more signal, COS7 lysate expressing mutant human TOR1A.
A short description of test [3]: small molecules captured by biotinylated probe aFGF2 – biochemical, small-molecule microarray, fluorescence 635/667, stem cell growth factor project, primary screen (AID 1067).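 Note: measures binding of biotinylated aFGF2 protein to printed compounds on slides; z-score merges feature fluorescence and signal-to-noise across triplicate slides.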 The conditions noted are these: higher = more signal.
Test [4] can be described thus: small molecules captured by biotinylated probe aFGF10 – biochemical, small-molecule microarray, fluorescence 635/667, stem cell growth factor project, primary screen (AID 1071).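 Note: score merges 667 nm spot intensity and signal to noise from triplicate slides.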 Particulars: higher = more signal.
Test [5] has as its target Neurogenic locus notch homolog protein 2 (Homo sapiens) (UniProt Q04721). The experiment in a line: small molecules binding Notch2 protein – biochemical, small-molecule microarray, 635 nm fluorescence, stem cell growth factors, primary screen (AID 1073). Particulars: higher = more signal.
For test [6], the target named is Pro-neuregulin-1, membrane-bound isoform (Homo sapiens) (UniProt Q02297). The experiment in a line: small molecules binding neuregulin-1 protein – biochemical, small-molecule microarray, fluorescence 635/667, psychiatric disease protein project, primary screen (AID 1075).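 Note: score combines 667 nm spot fluorescence with signal to noise.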 The conditions noted are these: NRG1 binding, 635 nm fluorescence, higher = more signal.
For test [7], the system named is Neuregulin-1 EGF-like domain. The experiment in a line: small molecules binding NRG1 EGF domain – biochemical, small-molecule microarray, 635 nm fluorescence, primary screen (AID 1081).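 Note: binding of the protein to compounds printed on small-molecule microarray slides.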 Particulars: higher = more signal.
Test [8] in a line: FRG1 expression reporter modulators in myotubes – cell-based, C2C12 myotubes, firefly/Renilla luciferase, luminescence, FRG1 inhibition for FSHD, primary screen (AID 1084). The conditions noted are these: FRG1 promoter luciferase, higher = more signal, called active from +8 up or from −8 down.
Test [9] is described as follows: small molecules captured by biotinylated probe aFST – biochemical, small-molecule microarray, fluorescence 635/667, stem cell growth factor project, primary screen (AID 1086).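 Note: score merges 667 nm fluorescence with signal-to-noise of each printed compound spot.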 Particulars: higher = more signal.
Test [10] is described as follows: binders of probe aHhip on microarray, primary screen, stem cell growth factor project, biochemical, small-molecule microarray, fluorescence 635/667 (AID 1087).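 Note: score merges spot fluorescence at 667nm with spot signal to noise ratio.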 The conditions noted are these: higher = more signal.
Test [11] concerns PRMT1 (protein arginine N-methyltransferase 1). The experiment in a line: small molecules binding arginine methyltransferase PRMT1 – biochemical, small-molecule microarray, 635 nm fluorescence, primary screen (AID 1088).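 Note: binding of Prmt1 protein to compounds spotted on small-molecule microarray slides.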 Particulars: higher = more signal.
A short description of test [12]: growth effects on S. cerevisiae YJM789 – YJM789 clinical isolate, OD600, 24 h, basal, primary screen (AID 1089).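 Note: growth of clinical yeast isolate S. cerevisiae YJM 789 seeded 1000 cells per well; test concentration not given here.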 The conditions noted are these: higher = more signal, called active from +8 up or from −8 down.
Test [13] is described as follows: S. pombe growth modifiers, basal conditions – strain 972, OD600, 24 h, no modulator, primary screen (AID 1090).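 Note: basal condition with compound alone and no growth modifier present; test concentration not given here.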 Particulars: S. pombe 972 growth, higher = more signal, called active from +8 up or from −8 down.
Test [14] in a line: budding yeast growth modifiers under rapamycin – strain BY4716, OD600, 96 h, primary screen (AID 1091). Note: test concentration not given here. The conditions noted are these: S. cerevisiae BY4716 + rapamycin, higher = more signal, called active from +8 up or from −8 down.
Test [15] has as its target Torsin-1A-interacting protein 2 (Homo sapiens) (UniProt Q8NFQ8). The experiment in a line: small molecules binding lysate-expressed LULL1 – cell lysate, human LULL1 lysate, 635/667 nm fluorescence, primary screen (AID 1092).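 Note: score merges per-feature 667 nm fluorescence with signal-to-noise.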 The conditions noted are these: small-molecule microarray, hLULL1 lysate binding, 635 nm fluorescence; higher = more signal.
Test [16] is described as follows: optical density change of DRC41 E. coli – strain DRC41, OD650, 24 h, E. coli filamentation project, primary screen (AID 1093).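 Note: MC1000 strain lacking acrAB efflux and sulA so SOS filamentation is blocked; test concentration not given here.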 Particulars: E. coli DRC41 growth, higher = more signal, called active from +8 up or from −8 down.
The nature of test [17]: probe aLefty2 binding to arrayed compounds – biochemical, biotinylated probe, 635/667 nm fluorescence, primary screen (AID 1094).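 Note: score merges spot fluorescence near 667 nm with spot signal-to-noise ratio.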 Particulars: small-molecule microarray, higher = more signal.
The subject of test [18] is Noggin (protein binding on small-molecule microarray). The experiment in a line: small molecules binding Noggin protein – biochemical, 635/667 nm fluorescence, primary screen (AID 1095).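 Note: score merges 667 nm feature fluorescence with signal to noise over triplicate slides.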 Particulars: 635 nm fluorescence, higher = more signal.
Test [19] has as its target Neurogenic locus notch homolog protein 3 (Homo sapiens) (UniProt Q9UM47). The experiment in a line: small molecules binding NOTCH3 protein – biochemical, 635/667 nm fluorescence, primary screen (AID 1096). Particulars: small-molecule microarray, 635 nm fluorescence, higher = more signal.
A short description of test [20]: probe aEGFR binding to arrayed compounds – biochemical, biotinylated probe, 635/667 nm fluorescence, primary screen (AID 1097).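 Note: probe is a biotinylated anti-EGFR antibody binding compounds printed on slides; score combines fluorescence near 667 nm and signal to noise of each spot.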 Particulars: small-molecule microarray, higher = more signal.

The source made the active and inactive calls.

Chain of Neurogenic locus notch homolog protein 3 (Homo sapiens) (Q9UM47 whole entry, looked up): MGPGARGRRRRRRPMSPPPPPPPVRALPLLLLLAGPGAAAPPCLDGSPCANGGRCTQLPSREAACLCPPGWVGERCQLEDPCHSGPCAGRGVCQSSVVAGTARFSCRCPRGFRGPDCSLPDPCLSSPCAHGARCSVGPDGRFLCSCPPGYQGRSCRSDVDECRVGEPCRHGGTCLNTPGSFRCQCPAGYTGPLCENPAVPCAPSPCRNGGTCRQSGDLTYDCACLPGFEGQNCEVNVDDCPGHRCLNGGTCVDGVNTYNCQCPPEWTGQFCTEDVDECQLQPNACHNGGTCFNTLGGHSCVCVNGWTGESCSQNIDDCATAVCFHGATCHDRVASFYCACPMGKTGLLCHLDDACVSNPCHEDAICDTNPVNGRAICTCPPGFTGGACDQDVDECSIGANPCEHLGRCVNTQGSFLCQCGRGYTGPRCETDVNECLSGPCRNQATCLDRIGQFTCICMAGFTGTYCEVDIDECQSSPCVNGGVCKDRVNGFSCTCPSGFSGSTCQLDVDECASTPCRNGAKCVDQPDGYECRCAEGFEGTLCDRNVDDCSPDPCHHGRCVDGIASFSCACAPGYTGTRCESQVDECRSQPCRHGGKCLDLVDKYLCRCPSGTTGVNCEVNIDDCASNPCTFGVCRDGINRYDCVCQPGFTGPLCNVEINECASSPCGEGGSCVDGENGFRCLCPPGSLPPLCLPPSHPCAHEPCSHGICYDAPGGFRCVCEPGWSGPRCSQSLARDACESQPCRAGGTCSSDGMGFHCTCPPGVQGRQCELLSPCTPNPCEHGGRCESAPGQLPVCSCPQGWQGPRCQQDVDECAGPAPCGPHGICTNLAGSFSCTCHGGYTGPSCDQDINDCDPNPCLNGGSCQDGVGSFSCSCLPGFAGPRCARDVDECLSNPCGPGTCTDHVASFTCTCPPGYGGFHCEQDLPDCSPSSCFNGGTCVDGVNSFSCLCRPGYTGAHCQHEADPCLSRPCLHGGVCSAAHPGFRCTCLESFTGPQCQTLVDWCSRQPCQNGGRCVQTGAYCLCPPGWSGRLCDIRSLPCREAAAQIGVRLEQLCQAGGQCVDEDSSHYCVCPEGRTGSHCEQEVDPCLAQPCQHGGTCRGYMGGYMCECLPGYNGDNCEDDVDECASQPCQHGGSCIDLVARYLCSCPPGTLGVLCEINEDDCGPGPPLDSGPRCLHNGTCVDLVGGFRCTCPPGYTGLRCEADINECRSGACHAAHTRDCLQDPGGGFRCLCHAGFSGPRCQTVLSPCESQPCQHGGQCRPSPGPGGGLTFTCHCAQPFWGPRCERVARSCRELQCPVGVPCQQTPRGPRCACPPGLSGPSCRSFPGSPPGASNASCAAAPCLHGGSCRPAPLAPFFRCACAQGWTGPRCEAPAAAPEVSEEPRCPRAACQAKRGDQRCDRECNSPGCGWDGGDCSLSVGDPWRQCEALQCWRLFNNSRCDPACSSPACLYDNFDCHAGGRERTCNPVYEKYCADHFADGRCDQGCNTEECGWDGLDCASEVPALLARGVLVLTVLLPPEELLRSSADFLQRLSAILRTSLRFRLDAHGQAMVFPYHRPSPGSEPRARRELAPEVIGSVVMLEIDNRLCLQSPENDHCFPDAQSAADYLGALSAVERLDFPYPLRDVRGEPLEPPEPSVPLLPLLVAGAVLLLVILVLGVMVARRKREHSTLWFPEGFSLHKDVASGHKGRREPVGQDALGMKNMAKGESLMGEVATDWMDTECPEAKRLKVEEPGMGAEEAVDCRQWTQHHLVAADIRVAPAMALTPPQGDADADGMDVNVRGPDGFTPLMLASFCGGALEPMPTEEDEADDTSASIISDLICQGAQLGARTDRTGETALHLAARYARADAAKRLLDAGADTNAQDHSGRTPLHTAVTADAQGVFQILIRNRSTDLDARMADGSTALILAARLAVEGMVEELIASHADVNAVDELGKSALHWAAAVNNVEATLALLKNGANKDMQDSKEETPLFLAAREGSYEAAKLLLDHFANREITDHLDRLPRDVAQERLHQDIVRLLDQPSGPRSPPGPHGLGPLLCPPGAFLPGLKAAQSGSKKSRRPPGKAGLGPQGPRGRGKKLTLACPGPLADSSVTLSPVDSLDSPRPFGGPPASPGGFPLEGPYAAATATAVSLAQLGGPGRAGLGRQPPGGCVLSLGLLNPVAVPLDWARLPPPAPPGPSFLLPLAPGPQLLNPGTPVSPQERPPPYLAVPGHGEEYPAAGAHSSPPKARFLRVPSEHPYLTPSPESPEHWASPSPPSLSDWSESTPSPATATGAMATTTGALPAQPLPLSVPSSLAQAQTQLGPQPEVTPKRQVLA
Chain of Neurogenic locus notch homolog protein 2 (Homo sapiens) (Q04721 whole entry, looked up, canonical isoform): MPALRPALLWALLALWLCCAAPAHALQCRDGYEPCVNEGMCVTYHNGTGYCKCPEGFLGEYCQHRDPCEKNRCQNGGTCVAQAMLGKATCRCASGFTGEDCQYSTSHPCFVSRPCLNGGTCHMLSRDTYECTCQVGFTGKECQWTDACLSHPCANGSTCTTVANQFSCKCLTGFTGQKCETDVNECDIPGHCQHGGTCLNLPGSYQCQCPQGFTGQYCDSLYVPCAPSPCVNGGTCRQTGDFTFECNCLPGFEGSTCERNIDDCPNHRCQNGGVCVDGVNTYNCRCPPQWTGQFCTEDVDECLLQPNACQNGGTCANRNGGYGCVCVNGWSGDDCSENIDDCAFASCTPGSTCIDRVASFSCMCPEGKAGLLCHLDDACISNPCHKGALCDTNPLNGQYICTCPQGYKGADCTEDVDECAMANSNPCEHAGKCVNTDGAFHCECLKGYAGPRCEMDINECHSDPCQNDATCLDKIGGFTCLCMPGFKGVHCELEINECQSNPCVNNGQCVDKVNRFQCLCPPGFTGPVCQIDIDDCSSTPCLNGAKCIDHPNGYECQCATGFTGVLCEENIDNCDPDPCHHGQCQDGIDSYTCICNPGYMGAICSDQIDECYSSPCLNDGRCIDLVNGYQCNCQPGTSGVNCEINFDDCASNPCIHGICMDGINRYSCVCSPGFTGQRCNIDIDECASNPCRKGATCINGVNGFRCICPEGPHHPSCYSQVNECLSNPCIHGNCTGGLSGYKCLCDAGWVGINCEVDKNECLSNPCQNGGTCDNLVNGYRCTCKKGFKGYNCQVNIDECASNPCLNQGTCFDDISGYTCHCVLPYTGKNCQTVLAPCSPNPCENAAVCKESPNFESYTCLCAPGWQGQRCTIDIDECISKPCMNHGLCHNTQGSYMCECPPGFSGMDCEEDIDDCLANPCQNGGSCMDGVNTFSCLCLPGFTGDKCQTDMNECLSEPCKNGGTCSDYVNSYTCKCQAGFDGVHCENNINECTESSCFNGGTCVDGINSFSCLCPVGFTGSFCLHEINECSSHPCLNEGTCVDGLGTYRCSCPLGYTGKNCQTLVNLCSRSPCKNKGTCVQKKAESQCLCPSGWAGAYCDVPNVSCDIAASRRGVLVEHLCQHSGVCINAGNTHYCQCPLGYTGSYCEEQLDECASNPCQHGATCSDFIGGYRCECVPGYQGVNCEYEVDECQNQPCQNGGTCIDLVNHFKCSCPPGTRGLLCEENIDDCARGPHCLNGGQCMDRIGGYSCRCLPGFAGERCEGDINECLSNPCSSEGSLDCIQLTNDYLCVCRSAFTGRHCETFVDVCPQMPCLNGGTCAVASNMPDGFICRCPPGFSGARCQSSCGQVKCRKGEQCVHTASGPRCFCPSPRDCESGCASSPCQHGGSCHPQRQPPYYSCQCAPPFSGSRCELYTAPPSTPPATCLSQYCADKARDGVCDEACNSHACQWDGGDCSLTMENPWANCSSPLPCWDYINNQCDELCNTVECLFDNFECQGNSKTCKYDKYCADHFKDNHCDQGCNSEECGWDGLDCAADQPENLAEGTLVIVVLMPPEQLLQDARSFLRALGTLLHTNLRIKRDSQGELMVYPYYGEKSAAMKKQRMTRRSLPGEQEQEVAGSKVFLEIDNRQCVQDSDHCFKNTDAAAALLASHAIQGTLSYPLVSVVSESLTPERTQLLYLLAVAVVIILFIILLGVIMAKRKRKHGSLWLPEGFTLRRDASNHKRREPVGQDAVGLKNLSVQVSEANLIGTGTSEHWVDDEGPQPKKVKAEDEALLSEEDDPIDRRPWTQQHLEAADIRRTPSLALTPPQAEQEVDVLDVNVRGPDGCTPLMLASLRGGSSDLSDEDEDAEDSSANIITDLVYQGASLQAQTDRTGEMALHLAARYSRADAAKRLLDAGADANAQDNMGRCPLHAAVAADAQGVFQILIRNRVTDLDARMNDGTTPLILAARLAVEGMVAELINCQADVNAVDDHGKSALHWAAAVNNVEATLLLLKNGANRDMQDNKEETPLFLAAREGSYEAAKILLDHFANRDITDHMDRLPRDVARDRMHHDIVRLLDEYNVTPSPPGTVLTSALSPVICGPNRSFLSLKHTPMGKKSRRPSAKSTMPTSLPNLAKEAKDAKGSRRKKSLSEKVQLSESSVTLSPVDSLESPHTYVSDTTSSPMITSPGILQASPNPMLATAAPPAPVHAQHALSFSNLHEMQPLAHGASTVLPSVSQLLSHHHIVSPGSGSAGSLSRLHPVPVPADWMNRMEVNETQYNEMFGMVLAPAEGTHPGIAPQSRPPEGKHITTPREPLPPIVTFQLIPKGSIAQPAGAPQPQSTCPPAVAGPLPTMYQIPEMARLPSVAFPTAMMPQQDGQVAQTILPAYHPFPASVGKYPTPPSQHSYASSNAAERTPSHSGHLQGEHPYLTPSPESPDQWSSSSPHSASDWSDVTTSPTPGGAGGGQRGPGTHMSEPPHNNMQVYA

With `CCCC[C@@H]1C[C@H]1[C@@H](NC(=O)c1ccc(C(F)(F)F)cc1)c1ccc(C(=O)OC)cc1`, the composite z-score in test [1] amounted to 1.54; in test [2], 2.4; in test [3] it was 0.589; in [4] it was 0.769; in test [5], 0.587; in test [6] it was 0.311. Further, the composite z-score in test [7] is 0.0521; in test [9] it was 0.568; in test [10], 2.46; in test [11], 0.715; in test [15], 0.888; in test [17], 0.293. The composite z-score is 0.747 in [18], 0.812 in [19] and 0.695 in [20]. Also, the z-score was -2.69 (inactive) in [8]; 0.119 (inactive) in test [12]; -3.29 (inactive) in test [13]; -0.898 (inactive) in test [14]; 0.255 (inactive) in test [16].
For `CCCCN1CC=CC23O[C@@H]4/C=C\CCC(C)OC(=O)C4[C@H]2C(=O)N(C(C)CO)[C@@H]3C1=O` (stereo not given in full), the composite z-score in [1] was -0.126; in [2], -0.248; in test [3] it was -0.164; in test [4], -0.0863; in test [5] it was -0.831; in test [6], -1. For the same compound, the composite z-score in test [7] was 0.331; in test [9], -0.536; in test [10], 0.0373; in test [11], -1.58; in test [15] it was -1.13; in [17], -0.317. Moreover, the values for the composite z-score in test [18], in test [19] and in [20] were -0.422, -0.878 and -0.401, respectively. In addition, the z-score in test [8] is -0.3 (inactive); in test [12], 0.324 (inactive); in test [13], -0.944 (inactive); in [14], 0.316 (inactive); in test [16], -0.182 (inactive).
As to `C[C@H]1C2[C@H](Cc3ccccc3)NC(=O)[C@]23C(=O)NCC(=O)N2CCC[C@H]2C(=O)NC/C=C\C/C=C/C3[C@@H]2O[C@]12C` (stereo not given in full), the composite z-score was -0.376 in [1]; 0.171 in [2]; -0.087 in test [3]; 0.557 in [4]; 0.726 in test [5]; -0.139 in [6]. Also, the composite z-score in test [7] is -0.0828; in [9] it was -0.274; in [10], 0.123; in test [11], -0.115; in test [15] it was -0.691; in [17] it was -0.161. Further, the values for the composite z-score in [18], in [19] and in test [20] were -0.102, 0.105 and -0.0531, respectively. The z-score is 0.276 (inactive) in [8]; -0.479 (inactive) in [12]; -0.186 (inactive) in test [13]; -0.406 (inactive) in [14]; 0.924 (inactive) in test [16].
On to `O=C1OCCC/C=C\[C@H]2OC34C=CCN(Cc5ccccc5)C(=O)[C@H]3N(CCCCCO)C(=O)[C@@H]4C12` (stereo not given in full), for which the composite z-score in [1] is 0.566; in test [2] it was -0.079; in [3] it was -0.147; in test [4], -0.0433; in test [5], -1.12; in test [6], 1.05. The composite z-score was 0.387 in test [7]; -0.693 in test [9]; -0.116 in test [10]; 1.01 in [11]; 3.13 in test [15]; -0.166 in test [17]. In addition, the composite z-score in test [18] is -0.773; in test [19], -0.0471; in test [20], -0.245. The z-score in test [8] was 2.92 (inactive); in test [12] it was -1.05 (inactive); in [13], -2.16 (inactive); in [14], 15.7 (active); in test [16], 0.549 (inactive).
On to `[N-]=[N+]=Nc1ccccc1[C@@H]1OC(c2ccc(OCCCO)cc2)=N[C@]1(Cc1ccccc1)C(N)=O`, for which the composite z-score in test [1] was 0.379; in test [2], -0.334; in test [3], -0.0543; in test [4], 0.505; in [5], 0.824; in test [6], 1.17. The composite z-score in test [7] was 0.884; in test [9], 0.277; in [10], -0.0994; in test [11], -0.0138; in [15], 2.04; in test [17], 0.0529. Further, the figures for the composite z-score in [18], in test [19] and in test [20] were -0.231, 0.383 and 0.224, respectively. Further, the z-score in test [8] is 0.377 (inactive); in test [12] it was 0.622 (inactive); in test [13] it was -1.21 (inactive); in [14], -0.026 (inactive); in [16], 1.74 (inactive).

For the origin of these results see PubChem BioAssay.
